The values below come from article PMC7862700, “An all-to-all approach to the identification of sequence-specific readers for epigenetic DNA modifications on cytosine”.

What all share (assay): DAPPL (digital affinity profiling via proximity ligation, sequencing); 10 mM Tris-HCl pH 7.5, 50 mM NaCl, 1 mM DTT, 4% glycerol, room temperature, 30 min; GST-TFs on glutathione beads, 16-mer random dsDNA library, 0.1% formaldehyde crosslink after washing; high values mean tight binding
One experiment deals with T1, FLI1 (Homo sapiens, UniProt Q01543 1-452).
T1 sequence: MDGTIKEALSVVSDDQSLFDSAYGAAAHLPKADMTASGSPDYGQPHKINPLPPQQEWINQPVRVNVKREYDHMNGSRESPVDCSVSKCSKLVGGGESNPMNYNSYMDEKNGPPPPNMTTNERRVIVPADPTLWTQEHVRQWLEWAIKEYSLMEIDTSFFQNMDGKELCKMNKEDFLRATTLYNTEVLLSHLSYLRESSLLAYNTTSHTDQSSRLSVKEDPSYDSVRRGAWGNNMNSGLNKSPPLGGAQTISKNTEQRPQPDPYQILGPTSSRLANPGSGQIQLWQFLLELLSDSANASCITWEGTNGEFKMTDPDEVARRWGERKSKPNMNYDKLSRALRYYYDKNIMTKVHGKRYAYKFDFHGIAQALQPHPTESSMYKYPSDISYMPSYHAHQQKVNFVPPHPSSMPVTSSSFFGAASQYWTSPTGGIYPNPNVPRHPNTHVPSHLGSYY
The conditions noted are these: protein: recombinant; tags: N-terminal GST; dsDNA, one strand shown. The procedure, abridged: (§1)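 Binding signal is given per hexamer as its read frequency for a factor divided by its frequency in the tag-only sample. GST-fused human transcription factors were expressed in yeast, captured on glutathione beads, barcoded with DNA and pooled with that sample, then incubated with 200 nmole of a 16-mer random double-stranded DNA library in Tris/NaCl/DTT/glycerol buffer for 30 min at room temperature. The pools were then washed, crosslinked, proximity-ligated, amplified by PCR and sequenced on an Illumina NextSeq500.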

Another experiment concerns the target T2, ELK1 (Homo sapiens, UniProt P19419 1-428).
T2 sequence: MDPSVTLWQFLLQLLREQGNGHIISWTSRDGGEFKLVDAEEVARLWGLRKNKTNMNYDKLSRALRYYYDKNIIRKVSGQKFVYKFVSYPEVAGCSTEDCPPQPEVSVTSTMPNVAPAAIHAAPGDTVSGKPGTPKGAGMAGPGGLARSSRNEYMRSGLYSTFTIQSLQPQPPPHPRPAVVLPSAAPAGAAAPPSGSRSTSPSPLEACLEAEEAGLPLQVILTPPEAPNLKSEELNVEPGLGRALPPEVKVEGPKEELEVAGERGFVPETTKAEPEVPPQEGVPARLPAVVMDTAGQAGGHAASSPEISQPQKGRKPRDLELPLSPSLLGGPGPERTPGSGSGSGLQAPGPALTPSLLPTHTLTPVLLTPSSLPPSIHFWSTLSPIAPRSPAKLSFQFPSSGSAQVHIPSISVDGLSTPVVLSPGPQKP
The conditions noted are these: protein: recombinant; tags: N-terminal GST; dsDNA, one strand shown. The procedure, abridged:
as §1

For the next experiment, the target named is T3, GABPA (Homo sapiens, UniProt Q06546 1-454).
T3 sequence: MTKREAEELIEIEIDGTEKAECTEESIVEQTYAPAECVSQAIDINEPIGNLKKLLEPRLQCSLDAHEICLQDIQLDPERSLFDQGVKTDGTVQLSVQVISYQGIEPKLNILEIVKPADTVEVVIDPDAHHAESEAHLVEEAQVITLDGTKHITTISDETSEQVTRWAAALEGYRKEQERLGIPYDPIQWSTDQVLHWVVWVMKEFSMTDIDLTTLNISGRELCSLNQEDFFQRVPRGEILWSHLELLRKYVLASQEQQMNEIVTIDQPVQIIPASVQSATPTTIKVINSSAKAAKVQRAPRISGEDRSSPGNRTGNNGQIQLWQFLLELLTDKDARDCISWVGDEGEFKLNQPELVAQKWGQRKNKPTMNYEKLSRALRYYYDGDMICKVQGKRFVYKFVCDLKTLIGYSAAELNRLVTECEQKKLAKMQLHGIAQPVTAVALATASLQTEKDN
As to conditions: protein: recombinant; tags: N-terminal GST; dsDNA, one strand shown. The procedure, abridged:
as §1

The target of a further experiment is T4, ERG (Homo sapiens, UniProt P11308 1-479).
T4 sequence: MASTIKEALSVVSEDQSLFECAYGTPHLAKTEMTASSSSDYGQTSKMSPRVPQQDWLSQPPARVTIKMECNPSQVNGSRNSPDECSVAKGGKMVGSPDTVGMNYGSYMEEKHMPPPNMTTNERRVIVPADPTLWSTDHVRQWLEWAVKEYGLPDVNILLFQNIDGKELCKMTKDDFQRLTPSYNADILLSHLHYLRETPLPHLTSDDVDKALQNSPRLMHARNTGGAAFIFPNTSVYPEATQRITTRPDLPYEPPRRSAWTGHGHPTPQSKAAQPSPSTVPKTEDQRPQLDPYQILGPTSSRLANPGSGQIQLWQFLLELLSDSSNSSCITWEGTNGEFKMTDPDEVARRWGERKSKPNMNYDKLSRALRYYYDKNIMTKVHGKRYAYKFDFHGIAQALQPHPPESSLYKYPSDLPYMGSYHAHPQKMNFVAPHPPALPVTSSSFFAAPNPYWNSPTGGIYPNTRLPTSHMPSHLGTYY
As to conditions: protein: recombinant; tags: N-terminal GST; dsDNA, one strand shown. In short, it runs like this:
as §1

The next experiment has as its target ELF1 (Homo sapiens, UniProt P32519 1-619). As to conditions: protein: recombinant; tags: N-terminal GST; dsDNA, one strand shown. In short, it runs like this: as §1
The target in the next experiment is T5, EHF (Homo sapiens, UniProt Q9NZC4 1-300).
T5 sequence: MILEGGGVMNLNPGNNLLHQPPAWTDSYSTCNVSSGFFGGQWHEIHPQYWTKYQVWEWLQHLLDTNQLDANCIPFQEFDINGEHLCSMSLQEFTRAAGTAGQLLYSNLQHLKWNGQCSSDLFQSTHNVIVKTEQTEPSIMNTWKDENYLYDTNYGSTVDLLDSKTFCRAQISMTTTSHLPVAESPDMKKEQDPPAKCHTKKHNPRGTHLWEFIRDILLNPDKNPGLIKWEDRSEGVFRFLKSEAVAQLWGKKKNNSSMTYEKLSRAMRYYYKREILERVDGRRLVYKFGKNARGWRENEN
The conditions noted are these: protein: recombinant; tags: N-terminal GST; dsDNA, one strand shown. The procedure, abridged:
as §1

A further experiment has as its target SPI1 (Homo sapiens, UniProt P17947 1-270). The conditions noted are these: protein: recombinant; tags: N-terminal GST; dsDNA, one strand shown. The procedure, abridged:
as §1

The target of another experiment is SPIB (Homo sapiens, UniProt Q01892 1-262). The conditions noted are these: protein: recombinant; tags: N-terminal GST; dsDNA, one strand shown. In short, it runs like this: as §1
In the next experiment the target is T6, ELK3 (Homo sapiens, UniProt P41970 1-407).
T6 sequence: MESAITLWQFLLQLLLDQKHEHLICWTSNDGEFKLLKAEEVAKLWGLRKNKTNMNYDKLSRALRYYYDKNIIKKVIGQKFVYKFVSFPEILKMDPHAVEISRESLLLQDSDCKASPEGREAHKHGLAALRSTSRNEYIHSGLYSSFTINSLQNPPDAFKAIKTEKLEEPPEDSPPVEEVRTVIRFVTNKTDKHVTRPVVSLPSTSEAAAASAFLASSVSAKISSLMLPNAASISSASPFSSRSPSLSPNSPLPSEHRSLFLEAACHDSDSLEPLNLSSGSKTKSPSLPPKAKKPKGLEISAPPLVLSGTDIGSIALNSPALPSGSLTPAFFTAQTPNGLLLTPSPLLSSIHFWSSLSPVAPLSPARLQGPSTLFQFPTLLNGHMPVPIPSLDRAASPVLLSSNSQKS
The conditions noted are these: protein: recombinant; tags: N-terminal GST; dsDNA, one strand shown. The procedure, abridged: as §1

The target of the next experiment is T7, FEV (Homo sapiens, UniProt Q99581 1-238).
T7 sequence: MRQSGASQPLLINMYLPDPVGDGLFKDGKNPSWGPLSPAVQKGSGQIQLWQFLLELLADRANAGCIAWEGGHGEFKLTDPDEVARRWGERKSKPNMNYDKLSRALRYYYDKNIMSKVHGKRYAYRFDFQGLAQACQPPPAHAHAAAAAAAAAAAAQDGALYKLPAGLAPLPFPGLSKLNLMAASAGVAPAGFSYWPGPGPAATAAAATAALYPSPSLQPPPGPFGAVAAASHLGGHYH
The conditions noted are these: protein: recombinant; tags: N-terminal GST; dsDNA, one strand shown. In short, it runs like this: as §1

The target of another experiment is ETV5 (Homo sapiens, UniProt P41161 1-510). The conditions noted are these: protein: recombinant; tags: N-terminal GST; dsDNA, one strand shown. In short, it runs like this:
as §1

In the next experiment the target is HSF1 (Homo sapiens, UniProt Q00613 1-529). As to conditions: protein: recombinant; tags: N-terminal GST; chain copies: 3; dsDNA, one strand shown. In short, it runs like this:
as §1

A further experiment addresses T8, SPIC (Homo sapiens, UniProt Q8N5J4 1-248).
T8 sequence: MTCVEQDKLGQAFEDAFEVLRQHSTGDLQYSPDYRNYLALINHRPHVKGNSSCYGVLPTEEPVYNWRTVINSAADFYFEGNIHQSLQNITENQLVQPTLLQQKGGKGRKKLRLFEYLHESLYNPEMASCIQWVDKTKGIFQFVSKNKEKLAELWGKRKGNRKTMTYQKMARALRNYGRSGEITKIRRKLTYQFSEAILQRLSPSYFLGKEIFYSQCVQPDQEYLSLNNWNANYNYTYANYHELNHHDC
The conditions noted are these: protein: recombinant; tags: N-terminal GST; dsDNA, one strand shown. In short, it runs like this: as §1

For the next experiment, the target named is ELF4 (Homo sapiens, UniProt Q99607 1-663). As to conditions: protein: recombinant; tags: N-terminal GST; dsDNA, one strand shown. In short, it runs like this:
as §1

Another experiment deals with T9, ELK4 (Homo sapiens, UniProt P28324-2 1-405).
T9 sequence: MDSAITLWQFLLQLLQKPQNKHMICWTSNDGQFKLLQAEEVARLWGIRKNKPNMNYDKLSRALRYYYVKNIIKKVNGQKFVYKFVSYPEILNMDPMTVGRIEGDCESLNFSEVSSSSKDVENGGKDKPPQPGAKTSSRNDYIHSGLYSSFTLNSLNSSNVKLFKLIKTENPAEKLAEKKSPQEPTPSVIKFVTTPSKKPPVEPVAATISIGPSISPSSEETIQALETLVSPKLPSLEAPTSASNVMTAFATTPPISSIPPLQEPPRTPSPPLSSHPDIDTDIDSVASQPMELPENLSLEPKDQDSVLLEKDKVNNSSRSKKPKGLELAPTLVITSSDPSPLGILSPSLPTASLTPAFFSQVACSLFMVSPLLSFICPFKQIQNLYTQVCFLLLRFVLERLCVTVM
The conditions noted are these: protein: recombinant; tags: N-terminal GST; dsDNA, one strand shown. In short, it runs like this:
as §1

The target of a further experiment is T10, ETV2 (Homo sapiens, UniProt O00321 1-342).
T10 sequence: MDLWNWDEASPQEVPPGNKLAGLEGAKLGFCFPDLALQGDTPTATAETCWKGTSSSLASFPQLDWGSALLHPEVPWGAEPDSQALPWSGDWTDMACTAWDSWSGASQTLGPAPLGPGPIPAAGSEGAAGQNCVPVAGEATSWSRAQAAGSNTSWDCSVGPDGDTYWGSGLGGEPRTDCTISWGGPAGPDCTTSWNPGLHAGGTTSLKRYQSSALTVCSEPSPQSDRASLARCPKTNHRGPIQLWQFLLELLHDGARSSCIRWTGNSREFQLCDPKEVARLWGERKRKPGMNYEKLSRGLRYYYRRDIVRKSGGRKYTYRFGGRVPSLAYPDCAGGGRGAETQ
As to conditions: protein: recombinant; tags: N-terminal GST; dsDNA, one strand shown. The procedure, abridged: as §1

Another experiment has as its target T11, ELF3 (Homo sapiens, UniProt P78545 1-371).
T11 sequence: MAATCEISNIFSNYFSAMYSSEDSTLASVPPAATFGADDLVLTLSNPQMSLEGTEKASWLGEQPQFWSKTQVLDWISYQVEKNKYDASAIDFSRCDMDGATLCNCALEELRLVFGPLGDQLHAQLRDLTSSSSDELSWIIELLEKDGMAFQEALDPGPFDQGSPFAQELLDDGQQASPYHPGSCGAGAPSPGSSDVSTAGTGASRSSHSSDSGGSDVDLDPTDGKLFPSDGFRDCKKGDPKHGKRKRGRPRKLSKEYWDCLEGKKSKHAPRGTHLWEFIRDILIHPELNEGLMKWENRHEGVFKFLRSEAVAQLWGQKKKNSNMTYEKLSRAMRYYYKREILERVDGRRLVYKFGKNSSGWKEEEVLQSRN
The conditions noted are these: protein: recombinant; tags: N-terminal GST; dsDNA, one strand shown. In short, it runs like this:
as §1

In the next experiment the target is CRX (Homo sapiens, UniProt O43186 1-299). The conditions noted are these: protein: recombinant; tags: N-terminal GST; dsDNA, one strand shown. The procedure, abridged: as §1
A further experiment deals with ETV1 (Homo sapiens, UniProt P50549 1-477). The conditions noted are these: protein: recombinant; tags: N-terminal GST; dsDNA, one strand shown. In short, it runs like this: as §1
ETV1, sequence (P50549 whole entry): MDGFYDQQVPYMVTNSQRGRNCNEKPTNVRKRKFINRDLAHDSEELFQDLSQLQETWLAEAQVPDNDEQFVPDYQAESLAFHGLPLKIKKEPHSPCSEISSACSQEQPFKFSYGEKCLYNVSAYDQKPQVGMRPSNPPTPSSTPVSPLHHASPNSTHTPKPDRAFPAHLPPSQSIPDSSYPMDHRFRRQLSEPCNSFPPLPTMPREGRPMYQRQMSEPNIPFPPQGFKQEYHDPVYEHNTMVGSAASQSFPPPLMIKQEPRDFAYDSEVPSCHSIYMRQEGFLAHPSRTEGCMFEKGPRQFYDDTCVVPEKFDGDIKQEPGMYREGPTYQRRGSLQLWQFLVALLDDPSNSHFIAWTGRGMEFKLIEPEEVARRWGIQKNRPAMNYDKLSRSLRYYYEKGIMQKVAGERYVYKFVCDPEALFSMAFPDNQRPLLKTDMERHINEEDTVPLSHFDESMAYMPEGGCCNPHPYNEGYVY

CRX, sequence (O43186 whole entry): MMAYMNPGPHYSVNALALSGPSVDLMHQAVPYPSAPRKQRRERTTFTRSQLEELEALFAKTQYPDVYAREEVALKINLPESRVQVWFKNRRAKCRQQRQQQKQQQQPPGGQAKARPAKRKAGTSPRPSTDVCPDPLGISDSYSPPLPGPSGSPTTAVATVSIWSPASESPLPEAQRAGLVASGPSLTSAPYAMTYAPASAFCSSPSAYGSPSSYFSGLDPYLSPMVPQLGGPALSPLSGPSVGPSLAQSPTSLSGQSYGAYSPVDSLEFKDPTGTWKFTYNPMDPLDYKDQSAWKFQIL
ELF1, sequence (P32519 whole entry): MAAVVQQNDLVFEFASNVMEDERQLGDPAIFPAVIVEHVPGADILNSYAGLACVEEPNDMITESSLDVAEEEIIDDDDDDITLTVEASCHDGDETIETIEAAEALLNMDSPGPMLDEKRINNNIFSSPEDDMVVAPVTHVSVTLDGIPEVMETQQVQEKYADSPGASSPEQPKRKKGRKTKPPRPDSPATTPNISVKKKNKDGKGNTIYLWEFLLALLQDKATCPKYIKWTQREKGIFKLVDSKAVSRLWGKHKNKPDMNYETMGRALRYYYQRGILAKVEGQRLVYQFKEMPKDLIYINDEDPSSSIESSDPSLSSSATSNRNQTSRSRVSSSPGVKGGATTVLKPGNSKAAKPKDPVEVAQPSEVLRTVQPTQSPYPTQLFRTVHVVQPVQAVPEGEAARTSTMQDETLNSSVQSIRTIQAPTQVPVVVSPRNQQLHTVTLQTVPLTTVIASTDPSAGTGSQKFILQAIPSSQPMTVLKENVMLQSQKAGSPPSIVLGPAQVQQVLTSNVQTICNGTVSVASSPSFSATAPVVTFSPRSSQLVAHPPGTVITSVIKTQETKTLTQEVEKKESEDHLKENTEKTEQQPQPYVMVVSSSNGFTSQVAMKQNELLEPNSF
SPIB, sequence (Q01892 whole entry): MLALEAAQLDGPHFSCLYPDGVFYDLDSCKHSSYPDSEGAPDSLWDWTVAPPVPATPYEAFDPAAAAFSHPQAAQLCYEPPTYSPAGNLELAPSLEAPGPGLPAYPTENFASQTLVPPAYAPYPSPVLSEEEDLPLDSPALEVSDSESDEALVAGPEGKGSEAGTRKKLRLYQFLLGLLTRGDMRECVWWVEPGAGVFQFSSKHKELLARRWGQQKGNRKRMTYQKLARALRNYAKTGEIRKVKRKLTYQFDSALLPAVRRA
ELF4, sequence (Q99607 whole entry): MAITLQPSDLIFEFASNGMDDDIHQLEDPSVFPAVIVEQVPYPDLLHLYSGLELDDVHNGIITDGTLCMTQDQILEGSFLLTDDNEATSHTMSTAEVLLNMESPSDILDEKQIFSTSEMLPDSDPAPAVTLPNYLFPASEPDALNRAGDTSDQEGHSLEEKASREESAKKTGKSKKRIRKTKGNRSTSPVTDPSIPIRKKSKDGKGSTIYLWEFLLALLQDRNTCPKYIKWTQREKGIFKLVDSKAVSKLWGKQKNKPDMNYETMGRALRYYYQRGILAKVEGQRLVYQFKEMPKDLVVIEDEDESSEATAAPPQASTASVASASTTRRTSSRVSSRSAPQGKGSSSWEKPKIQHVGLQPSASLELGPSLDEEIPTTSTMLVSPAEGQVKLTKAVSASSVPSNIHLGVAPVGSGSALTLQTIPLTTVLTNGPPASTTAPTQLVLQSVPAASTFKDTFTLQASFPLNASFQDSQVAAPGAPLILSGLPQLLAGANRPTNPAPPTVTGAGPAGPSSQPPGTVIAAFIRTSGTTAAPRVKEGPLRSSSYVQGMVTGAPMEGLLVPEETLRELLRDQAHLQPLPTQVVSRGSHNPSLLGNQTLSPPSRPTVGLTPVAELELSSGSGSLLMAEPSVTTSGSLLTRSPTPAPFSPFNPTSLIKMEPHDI
HSF1, sequence (Q00613 whole entry): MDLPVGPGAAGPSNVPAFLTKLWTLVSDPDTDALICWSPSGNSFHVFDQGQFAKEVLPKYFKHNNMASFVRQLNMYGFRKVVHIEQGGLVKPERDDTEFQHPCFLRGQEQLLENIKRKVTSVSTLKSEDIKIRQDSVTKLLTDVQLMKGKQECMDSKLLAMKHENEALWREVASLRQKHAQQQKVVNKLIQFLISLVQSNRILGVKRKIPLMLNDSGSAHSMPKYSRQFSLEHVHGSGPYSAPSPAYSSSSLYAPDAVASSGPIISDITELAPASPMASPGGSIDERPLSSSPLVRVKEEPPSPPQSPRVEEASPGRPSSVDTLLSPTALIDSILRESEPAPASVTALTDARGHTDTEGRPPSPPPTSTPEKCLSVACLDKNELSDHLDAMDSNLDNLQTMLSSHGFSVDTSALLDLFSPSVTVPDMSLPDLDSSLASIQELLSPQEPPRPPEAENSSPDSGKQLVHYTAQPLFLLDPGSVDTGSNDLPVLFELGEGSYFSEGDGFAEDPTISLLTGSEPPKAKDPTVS
ETV5, sequence (P41161 whole entry): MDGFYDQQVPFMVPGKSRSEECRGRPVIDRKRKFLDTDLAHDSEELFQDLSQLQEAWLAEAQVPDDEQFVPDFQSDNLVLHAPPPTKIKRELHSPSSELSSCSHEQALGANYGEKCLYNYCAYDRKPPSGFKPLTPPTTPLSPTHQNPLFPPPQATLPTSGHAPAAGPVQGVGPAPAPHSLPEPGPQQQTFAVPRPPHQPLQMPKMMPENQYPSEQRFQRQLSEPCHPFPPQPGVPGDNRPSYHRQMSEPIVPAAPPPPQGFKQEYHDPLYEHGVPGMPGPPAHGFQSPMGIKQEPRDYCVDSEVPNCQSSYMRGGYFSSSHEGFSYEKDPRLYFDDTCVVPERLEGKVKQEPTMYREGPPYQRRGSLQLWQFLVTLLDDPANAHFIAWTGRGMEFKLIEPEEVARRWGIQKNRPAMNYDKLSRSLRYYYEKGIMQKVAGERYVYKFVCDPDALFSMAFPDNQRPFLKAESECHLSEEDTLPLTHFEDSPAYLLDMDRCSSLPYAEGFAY

Take AGTACT: the binding signal was 1.22 fold enrichment (6-mer frequency, TF over GST control) in the experiment with FLI1; 1.41 fold enrichment (6-mer frequency, TF over GST control) with ELK1; 1.19 fold enrichment (6-mer frequency, TF over GST control) in the experiment with GABPA; 1.25 fold enrichment (6-mer frequency, TF over GST control) with ERG; 1.22 fold enrichment (6-mer frequency, TF over GST control) with ELF1; 1.27 fold enrichment (6-mer frequency, TF over GST control) in the experiment with EHF. For the same sequence, the binding signal is 1.25 fold enrichment (6-mer frequency, TF over GST control) in the experiment with SPI1; 1.13 fold enrichment (6-mer frequency, TF over GST control) with SPIB; 1.44 fold enrichment (6-mer frequency, TF over GST control) with ELK3; 1.28 fold enrichment (6-mer frequency, TF over GST control) with FEV; 1.19 fold enrichment (6-mer frequency, TF over GST control) with ETV5; 1.03 fold enrichment (6-mer frequency, TF over GST control) with HSF1. Also, the binding signal with SPIC is 1.35 fold enrichment (6-mer frequency, TF over GST control); in the experiment with ELF4, 1.19 fold enrichment (6-mer frequency, TF over GST control); in the experiment with ELK4, 1.12 fold enrichment (6-mer frequency, TF over GST control); with ETV2, 1.11 fold enrichment (6-mer frequency, TF over GST control); with ELF3, 1.29 fold enrichment (6-mer frequency, TF over GST control); with CRX, 1.02 fold enrichment (6-mer frequency, TF over GST control). The binding signal with ETV1 was 1.19 fold enrichment (6-mer frequency, TF over GST control).
